Only some compounds are listed: those with a hit (about 9.3% of all), similar ones and a draw of the others.
M1 ag: activates the M1 muscarinic receptor; AID 626; B-score at 10 µM; CHO-M1 cells, Fluo-4 calcium fluorescence, agonist mode; hits give high values; 64,000 tested, 3% active;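 active = fluorescence rise, raw or as B-score row- and column-corrected plate score, outside the 99.7% band of its plate's samples, either direction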
A340 absorber: compound absorbs light at 340 nm | AID 708 | fold change at 10 µM | compound absorbance at 340 nm, fold over control | 65,000 tested, under 10 active;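 active = at 10 µM dose, initial 340 nm absorbance at least 2 fold that of control wells; inactive = change under 2 fold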;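 also: initial absorbance extrapolated from kinetic A340 decline of NADH oxidation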
Autofluor 339: intrinsic fluorescence of library compounds, ex339/em460 – biochemical, MLSMR library, data from DPM-DC assay, artefact control, profiling panel; compound autofluorescence, ex339/em460 nm, NADH buffer; hits give high values; 1 = no-compound wells, NADH background; fluorescence fold increase at 10 µM; 65,000 tested, 5.5% active;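 active = at 10 µM, mean starting fluorescence two-fold or more over control wells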;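 also: signal is the first read of a kinetic run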
Htt clearance: compounds clearing mutant huntingtin protein; HeLa Exon1htt(103Q)mCFP, aggregate imaging; zero = plate's median compound well; inhibition, % at 1.5 µM; 47,000 tested, 0.42% active;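 active = inhibition of aggregate fluorescence above about 70%, also judged a hit by eye on the cell image, limit read from the data, passing the limit was not always enough; inconclusive = no rule stated for this call; inactive = not judged a hit on image review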;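 also: cells exposed to compound for three days before fixation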
NADH coupling: blocks coupling enzymes of NAD/NADH assays; coupled PK/LDH NADH assays, four targets; IC50, µM (titrated, usually from 10 µM), for the others: at the top dose inhibition; 65,000 tested, 0.02% active; AID 774;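 active = single-dose screening hits from any of four coupled enzyme assays that gave an IC50 when retested across doses; inconclusive = no clear call, values can overlap the other calls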;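 also: the DPM-DC format reads NADH fluorescence rather than 340 nm absorbance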
M1 antagonist: M1 muscarinic receptor (rat) antagonism | CHO-M1 cells, Fluo-4 calcium, ACh EC80 antagonist mode; hits give low values | B-score at 10 µM | 64,000 tested, 3.4% active | AID 628;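 active = calcium fluorescence response, raw or row-and-column corrected B-score, differing from the plate sample mean either way at a set confidence level, mostly lower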
Target sequence (P08482 whole entry, looked up): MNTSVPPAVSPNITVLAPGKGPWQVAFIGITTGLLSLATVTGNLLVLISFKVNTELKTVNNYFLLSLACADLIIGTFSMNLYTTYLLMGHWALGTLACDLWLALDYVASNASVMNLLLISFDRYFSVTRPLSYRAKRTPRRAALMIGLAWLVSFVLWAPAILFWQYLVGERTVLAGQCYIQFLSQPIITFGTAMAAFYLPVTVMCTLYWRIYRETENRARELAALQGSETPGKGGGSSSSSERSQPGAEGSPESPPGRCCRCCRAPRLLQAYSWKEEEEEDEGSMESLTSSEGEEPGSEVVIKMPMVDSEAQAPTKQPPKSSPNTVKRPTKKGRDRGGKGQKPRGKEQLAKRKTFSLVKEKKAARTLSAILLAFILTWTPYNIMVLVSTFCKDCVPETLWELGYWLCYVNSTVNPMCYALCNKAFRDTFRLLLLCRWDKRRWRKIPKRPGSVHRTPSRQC
M1 ag confirm: rat M1 muscarinic agonism, confirmation; shares compounds with M1 ag; CHO-M1 cells, Fluo-4 calcium fluorescence, agonist mode; actives lie on both sides; fluorescence change (max-min) at 10 µM; 1,700 tested, 19% active;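 active = fluorescence change differs from the solvent-only DMSO control mean at a set confidence level in both duplicate runs; inconclusive = differs from solvent-only control mean in just one of two runs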;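 also: an EC20 dose of acetylcholine follows compound addition during the same imaging run; raw fluorescence intensity difference in instrument units with no normalization to controls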
M4 agonist ctr: activates rat M4 receptor in counter-screen for M1 agonists; shares compounds with M1 ag; CHO M4/Gqi5 cells, Fluo-4 calcium fluorescence, agonist mode; actives lie on both sides; fluorescence change (max-min) at 10 µM; 1,700 tested, 9% active;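 active = fluorescence change differing from the plate's solvent-only control wells at 99.7% confidence in both duplicates, whether higher or lower; inconclusive = differs from solvent controls in only one of two duplicates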
* = called active by the depositor; u = inconclusive; x = no result shown.

SMILES	M1 ag	A340 absorber	Autofluor 339	Htt clearance	NADH coupling	M1 antagonist	M1 ag confirm	M4 agonist ctr
Cc1ccc(S(=O)(=O)N2CCN(C(=O)c3cc(=O)[nH]c4ccccc34)CC2)c(C)c1	4.71*	1.01	1.38	x	5.0%	-0.0104	-27.8	-49.9
COc1ccccc1NC(=O)Cc1nn(C)c(=O)c2ccccc12	2.67*	1.01	1.11	38.1	6.0%	-0.849	0.786	u
COc1ccccc1NS(=O)(=O)c1cccc2cccnc12	-0.55	1.05	1.13	x	26.0%	0.0363	x	x
Cc1ccc(SC/C(O)=C(\C#N)c2nc3ccccc3s2)cc1	3.27*	1.23	1.03	-24.9	16.0%	-2.36	-3.47	12.8
Cc1c(C(=O)N2CCc3ccccc3C2)sc2nc(-c3ccccc3)cn12	2.44*	1	1.06	x	4.0%	-0.504	-15.9	u
COc1ccccc1N1CCN(c2cc(N3CCCC3)nc(C)n2)CC1	0.052	1.02	1.18	1.5	2.0%	-2.28	x	x
COc1ccccc1CNC(=O)CN(c1ccc(C)cc1)S(=O)(=O)c1c(C)n[nH]c1C	0.81	1.01	1.11	x	2.0%	0.779	x	x
Cc1cc(C(=O)CSc2nnc(-c3ccco3)o2)c(C)n1-c1ccc2c(c1)OCCO2	12.1*	1.02	1.07	x	5.0%	-0.29	u	-44.1
O=C(CSC1=NCCS1)Nc1ccnc2ccccc12	4.23*	1.03	1.12	x	4.0%	-1.49	7.12	u
C=CCn1c(=N)c(C#N)cc2c(=O)n3ccccc3nc21	x	x	x	5.6	x	x	x	x
CCCCCCOC(=O)C(C#N)c1nc2ccccc2nc1N1CCN(CC)CC1 (configuration not stated)	4.12*	0.99	1.29	-16.4	9.0%	-1.1	-0.766	-7.2
Cc1[nH]n(CCC#N)c(=O)c1CC(=O)N1CCN(c2ccccc2)CC1	0.802	1.02	1.1	10.9	5.0%	0.513	x	x
Cc1cc(NC(=O)CCC(=O)N(Cc2ccco2)C(C(=O)NC2CCCCC2)c2ccccc2)no1 (configuration not stated)	x	x	x	-35.8	x	x	x	x
CCCCN(C)Cc1c(O)ccc2c(-c3ccccc3)cc(=O)oc12	8.16*	1.03	1.9	26.1	2.0%	-3.83*	-2.73	-20.9
CCc1ccc(S(=O)(=O)NCc2cn3c(C)csc3n2)s1	-3.11*	1.07	1.08	-110.1	2.0%	-1.63	-7.53	-26.5
N#Cc1c(NCCO)nc(NCc2ccccc2)c2c1CCN(Cc1ccccc1)C2	3.3*	1.03	2.17*	x	19.0%	-1.28	-3.77	-4.35
Cn1c(C(=O)N2CCCC(C(=O)NCCCc3ccccc3)C2)cc2sccc21 (configuration not stated)	-0.42	1.04	1.01	x	2.0%	-2.32	x	x
CCOCCCNC(=O)C1c2ccccc2C(=O)N2CCc3ccccc3C12 (configuration not stated)	0.00579	1.03	1.13	-88.1	8.0%	-0.772	x	x
Cc1ccc(NC(=O)Cc2nn(C)c(=O)c3ccccc23)cc1F	5.47*	1.03	1.09	13.0	5.0%	-2.27	-5.12	u
O=C(CSCc1cccc(Br)c1)N1CCOCC1	0.89	1.03	1.09	-4.4	4.0%	0.0214	x	x
O=S(=O)(c1ccc(F)cc1)c1nc(-c2ccc(F)cc2)oc1NCCN1CCOCC1	x	1.06	1.09	x	5.0%	x	x	x
O=C(COc1ccccc1)Nc1ccccc1C(=O)NCc1ccco1	6.67*	1	1.22	x	4.0%	-0.428	u	-42.1
Cc1cccc(OCCCCCn2ccnc2)c1	4.53*	1.03	1.12	-17.2	16.0%	-0.477	37.4	-44.9
O=C(NC1CCCCCC1)C1CCN(S(=O)(=O)c2ccccc2)CC1	6.55*	1.04	1.1	-7.0	0.0%	0.726	u	u
COc1ccc(CC(=O)Nc2cccc(-c3nnc(-c4cccc(C)c4)o3)c2)cc1OC	6.56*	1.02	1.14	x	7.0%	-7.27*	-20.1	u
SMILES	M1 ag	A340 absorber	Autofluor 339	Htt clearance	NADH coupling	M1 antagonist	M1 ag confirm	M4 agonist ctr
COc1ccccc1NC1=C(C)C(=O)CC1	0.83	1	1.05	1.8	3.0%	-0.11	x	x
O=C(Nc1nc(-c2ccccc2)cs1)C1CCCN(S(=O)(=O)c2ccccc2)C1 (configuration not stated)	4.48*	0.99	1.06	-21.6	6.0%	-0.914	u	-34.2
CC(CN1CCOCC1)OC(=O)c1ccc2c(c1)OCCO2 (configuration not stated)	-0.3	1.01	1.11	x	5.0%	-0.0414	x	x
O=C(Nc1nccs1)c1cccc(NC(=O)c2ccco2)c1	x	x	x	-33.1	x	x	x	x
C=CCn1c2ccccc2c2nnc(SCc3ccc4nonc4c3)nc21	2.27*	1.08	1.14	13.7	3.0%	0.364	-22.1	-44.7
Cc1ccc2nc(-c3cccc(N)c3)[nH]c2c1	x	x	x	3.1	x	x	x	x
CCc1nc2ccccc2n(CC)c1=O	12.7*	1.07	1.75	-1.7	6.0%	0.00124	-5.37	-48.3
O=C(CSc1cccc(C(F)(F)F)c1)Nc1ccc(Cl)cc1Cl	x	x	x	2.8	x	x	x	x
COCc1cc(=O)[nH]c(/N=C(\N)Nc2ccccc2C)n1	x	x	x	21.6	x	x	x	x
COc1ccc(CNc2oc(-c3ccccc3)nc2C#N)cc1	-1.69	1.02	1.96	x	1.0%	0.835	x	x
COc1ccccc1N1CCN(C(=O)c2ccc(CS(=O)(=O)c3ccccc3OC)o2)CC1	4.52*	0.99	1.05	x	2.0%	-0.71	-12.9	u
Cc1ccc(S(=O)(=O)Cn2nnnc2C(C(C)C)N2CCc3ccccc3C2)cc1 (configuration not stated)	-2.03	1.01	1.19	x	6.0%	0.248	x	x
COc1cc(C2C3CN(C)CC=C3C(C#N)=C(N)C2(C#N)C#N)ccc1OC(C)C (configuration not stated)	5.07*	1	1.58	x	11.0%	-0.346	30.4	31.4
Cc1c(C(=O)Nc2ccc3c(c2)OCO3)sc2ncn(CC(=O)N3CC(C)CC(C)C3)c(=O)c12 (configuration not stated)	x	x	x	-61.7	x	x	x	x
COc1ccc(CCNC2=NCC(C)S2)cc1 (configuration not stated)	30.7*	1.02	1.1	x	5.0%	-1.61	-4.95	u
O=C(CSc1ncnc2c1oc1ccccc12)NCc1ccc(F)cc1	0.432	1.06	1.12	x	1.0%	-0.392	x	x
O=C(O)c1ccccc1C1=Nc2ccc(O)cc2Oc2cc(O)ccc21	31.6*	1.02	1.06	18.8	16.0%	0.376	418*	403*
N#CC1=C(N)SC(N)=C(C#N)C1CCC1CCCCC1	6.31*	1.11	1.1	-78.9	10.0%	0.0635	12.1	16.9
CCc1sc(C(=O)NC2CCN(C)CC2)cc1Br	0.103	1	1.14	x	3.0%	-0.572	x	x

Screening data as filed in PubChem.
